Source: PubChem BioAssay AID1347426 (Functional Genomics Laboratory (NCATS/FGL), 2020)
Among all 31,000 sequences or so, about 1,400 (4.5%) were called active. This is one part of a sample in which actives are shown more often than they occur.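 The calls were made as follows: active = median seed-adjusted z-score above 1 or below -1; inactive = the rest.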

Test: Novel Modifiers of Survival Motor Neuron (SMN) Protein: Gene Identification via Genome-wide siRNA Screen;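 also: luminescence tracks full-length SMN protein made from the SMN2 reporter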
Conditions: HEK293T SMN2-luciferase reporter, siRNA knockdown, 72 h; actives lie on both sides
Summary of the method: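 HEK293T cells stably carrying an SMN2 promoter/splicing cassette–luciferase reporter were reverse-transfected with 1 pmol siRNA per well (druggable-genome library, 3 siRNAs per gene) and grown 72 h at 37 °C. Luminescence, normalized to negative-control siRNA and log10-transformed, was scored as MAD.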

| Sequence | median seed-adjusted z-score |
| --- | --- |
| GGAGAGCUGUUGGUACUUUTT against TAAR9 | -1.07 (active) |
| GUCCCGCUAUGACUACUUUTT against GRM2 | -0.664 (inactive) |
| GAGCGAGUCUACAAGUGUATT against REST | 0.416 (inactive) |
| GGCUAACAUUAGAACACUUTT against MED6 | -2.15 (active) |
| GGGUUUUAGUAACCUUAGATT against SUCNR1 | 0 (inactive) |
| CCCUCAAGGUACAAACAUUTT against POLD1 | -0.715 (inactive) |
| GCAUUUGCAAUGAAGGCUATT against DNER | -0.316 (inactive) |
| GCCUUUCAGUCAUCGCGCATT against PLXND1 | -0.064 (inactive) |
| CAACAAUCCUAUAAUUCCATT against UBE2Q2 | 0.146 (inactive) |
| CCAACGAGCGAGCAGCUUATT against BARX1 | 1.63 (active) |
| CAGUUGUACUGGACGGCUATT against PALLD | -0.307 (inactive) |
| GCAGAAUACAAGAGCUUGATT against EID2 | -1.04 (active) |
| GGAACAUUCCGACCUACAATT against PTDSS2 | 0.0941 (inactive) |
| UGGUCAACUAGAAUACAUATT against RGPD5 | -0.0931 (inactive) |
| CAUCAAUGGUCAUAAUGCATT against HNRNPA2B1 | 1.33 (active) |
| GCAAUAAGAGAGAUCAGUATT against PDSS1 | -0.287 (inactive) |
| CAGGAGCAGUUAGACUUAATT against DNALI1 | 0.699 (inactive) |
| CGUCGCGCCCUGUACAUAATT against GPR35 | -1.46 (active) |
| CGAGUGAAAGAAUCAAUAUTT against OXSR1 | -0.0682 (inactive) |
| GGAAGACUAUUGGAUAGAATT against ARHGAP18 | 0 (inactive) |
| GCCUCAGUCUUUGCAGUCUTT against CDCP2 | 0.0708 (inactive) |
| CCUUGUCUGUGCUCAAGUATT against USP35 | -0.219 (inactive) |
| GAAACGUGGUGAGACCUCATT against PRKX | 0.0341 (inactive) |

| Sequence | median seed-adjusted z-score |
| --- | --- |
| CUGGAUGAGGUGUACCUUATT against XPNPEP1 | -1.5 (active) |
| GGGACUGGGAUUUACGUUATT against MTMR11 | -0.0244 (inactive) |
| CGAGUACUGUCUCAAGGUATT against TTC9B | -0.272 (inactive) |
| GUUCAAUACUUGAACACGATT against FFAR2 | 0.146 (inactive) |
| GGAGCAGACGGUGACCAAATT against CIB3 | 0.234 (inactive) |
| UGAAUUACCUGGACCGUUUTT against CCND2 | -0.819 (inactive) |
| CCCUAUCAAUUUCUAUGGATT against MPP4 | 0.13 (inactive) |
| GAUCGUUUCCUAUACAGUATT against ESPL1 | 0.871 (inactive) |
| CACUUGGAGUGGUGAAUCATT against NCL | 1.33 (active) |
| GGACAAAGACUGGUACGUUTT against HTT | -0.234 (inactive) |
| GAAUUUUGAUGGACAAGUUTT against RAG2 | 0.138 (inactive) |
| CGGGUAUUGUGGGACUGAATT against USP39 | 0.821 (inactive) |
| AUGUACAAGUGUCAGCUAATT against VEGFC | -0.41 (inactive) |
| CUACCGCAUCAGUAACAGATT against DDX21 | -0.251 (inactive) |
| GCAUGUCCAAUGUUCCAUATT against ACAT1 | -0.848 (inactive) |
| GGUGAAGGUAGAUCAAAGATT against EIF2AK2 | 0.419 (inactive) |
| AGAGAAUCCAGGAUCAGAATT against CHIT1 | -0.578 (inactive) |
| CAAUUGGAAUCGUCUUUUUTT against UBAC2 | 0.611 (inactive) |
| GCCUUAUGAUGGAAGAGAUTT against EYA2 | 0.111 (inactive) |
| GCAGCAUGCUACAACCAAATT against RNF25 | -0.0826 (inactive) |
| AAACUAACAUUCGAUUGAATT against TRIM48 | 0 (inactive) |
| GACCCUCGAUUACUAUUCATT against OMA1 | 0 (inactive) |
| GGCUAUUAACCGAAGCAAATT against TSPAN31 | -1.13 (active) |

| Sequence | median seed-adjusted z-score |
| --- | --- |
| GCACUCUUCUCAUUCACGATT against ATP1B3 | -0.225 (inactive) |
| GGAAUACUCAGAUCGGGAATT against MAP3K3 | -0.182 (inactive) |
| CAGAAUCAGCUGGAAGAAATT against BAIAP2 | -0.0497 (inactive) |
| GUCGAGUUGUAUCGCAUUATT against COX4I1 | -0.39 (inactive) |
| CGCUCUACCUGAUCUGCUATT against SLC43A2 | -0.202 (inactive) |
| UGAACUUGAUGAAGGAGAATT against S100A7L2 | 0.283 (inactive) |
| GAUCUGAGCUUGUACAGAATT against PSMC2 | -1.96 (active) |
| CUCUGGAUUUUGAUAGUUUTT against PPARGC1A | -0.0953 (inactive) |
| GCACCAGGAUAUGUCUUAATT against YY1AP1 | 0.0453 (inactive) |
| GGGAACUUCUUGGAACUUUTT against KLK12 | 0.243 (inactive) |
| GCAUCGAGAUCCACGAAGATT against PITPNM3 | -0.0378 (inactive) |
| GAACGUAGAAUGAAAGUAATT against PSMC1 | -2.23 (active) |
| GCGUAAUUUGGACCUCUUUTT against ZDHHC21 | 0.216 (inactive) |
| GGGCUUUAAAUAUGAGAUUTT against GRID1 | 0.66 (inactive) |
| GAACUGUCCGAAUCUAAUUTT against CNTNAP1 | 0.176 (inactive) |
| GGCUUAUGGAGGACCCUAUTT against NCOR1 | 0.0767 (inactive) |
| CUGUGGUCUCUGUCUCUUATT against GPR75 | 0 (inactive) |
| GGUGCAAUCAGAUAACAUATT against PPAPDC1A | 0.634 (inactive) |
| CGGGAUAAUUUUGACAAGATT against NXF2 | -0.0513 (inactive) |
| GGAAUUACGGAGAUAUAGATT against TRRAP | -1.25 (active) |
| CGAUUAGUGUCAAAGGCUUTT against MMP7 | 0.0315 (inactive) |
| CGUCAAUUCCGGUACACUUTT against PIGM | 1.36 (active) |
| GUAGCUUGCUACUCCAGAATT against POLR2D | -3.79 (active) |
